This is part of a sample that, as a whole, favours compounds with a hit. Of some 83,000 tested, about 20% had one in any assay.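 Activity criterion: percent growth below 10, measured after cells in 96-well plates were exposed to a single compound concentration for 48 hours.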 Active and inactive are the calls of the source.

For this test, the system named is SN12C renal. Put plainly: NCI-60 one-dose screen, 48 h (100 = growth as untreated, 0 = no growth, -100 = all killed). Conditions: 10 µM unless noted. The protocol: Growth inhibition of the SN12C human tumor cell line is measured as a screen for anti-cancer activity. Cells are grown in 96 well plates and exposed to the test compound for 48 hours. Compounds are tested at a single concentration, which is 10^-5 M for most compounds. The reported endpoint is percent growth (GI% or GIPRCNT), where numbers from 0 - 100% represent growth inhibition, and numbers from -100% - 0 represent cell death. For example, a value of 40 represents 60% growth inhibition. A value of 0 means no net growth occurred over the course of the experiment. A value of -40 indicates 40% of cells at the beginning of the experiment died by the end of the experiment. A value of -100 means all cells are dead at the end of the experiment.
NCI-60 Human Tumor Cell Lines Screen was performed using the standard one-dose NCI protocol, which is described in more detail at https://dtp.cancer.gov/discovery_development/nci-60/default.htm.
Compounds with GIPRCNT values below 10 were considered active. Activity score was based on GIPRCNT using the following formula: […]
Score is 0 for GIPRCNT values of 100 or above, 50 for GIPRCNT values of 0, and 100 for GIPRCNT values of -100.
`O=C(CBr)OCc1ccc([N+](=O)[O-])o1`: the growth was 98.8% (inactive).

As to `Cc1ccc(CC(=O)O)c(C)c1`, the growth is 99.4% (inactive).

As for `O=C(CN1C(=O)NC(c2ccccc2)(c2ccccc2)C1=O)c1ccc(N2CCCC2)cc1`, the growth was 103% (inactive).

For the compound `CCCCCc1ccnc(CC(=O)c2ccc(OC)cc2)c1`, the growth is 91.8% (inactive).

Consider `CCCCCCCCCCCCCCCCCC1=NCCN1CS(=O)(=O)O`, for which the growth was 53.2% (inactive).

Take `COc1ccc2cnc(N)c(C#Cc3cc(C(=O)Nc4ccc(CN5CCN(C)CC5)c(C(F)(F)F)c4)cnc3C)c2c1`: the growth is 50% (inactive).

`C/C=C(/C)C(=O)OC1C=C(CO)C(=O)C(OC(=O)C2(C)OC2C)C1C(C)C` (stereo not given): the growth was -44.4% (active).

On to `CC/C(=N\Nc1nc2ccccc2n1C)c1ccccn1`, for which the growth was 13.6% (inactive).

Regarding `O=C(/C=C/c1c[nH]c2ccccc12)c1cc2ccccc2o1`, the growth was 101% (inactive).

In the case of `CCOC(=O)C1=NN(c2ccccc2)C2=NC(=O)/C(=C\c3cn(-c4ccccc4)nc3-c3cc4ccccc4o3)C(=O)N12`, the growth is 94.3% (inactive).

In the case of `C/C=C(/C)C(=O)OC1C=C(CO)C(=O)C(OC(=O)C(C)(O)C(C)Cl)C1C(C)C` (stereo not given), the growth is -35.4% (active).

As for `N#Cc1ccc(NC2c3ccccc3CC2O)cc1` (stereo not given), the growth was 107% (inactive).

For the compound `COc1ccc(-c2nc(SCC(C)C)nc(Nc3ccc([N+](=O)[O-])cc3)c2C#N)cc1`, the growth was 72% (inactive).

On to `CC1=C(C)C[C@]2(C(=O)O[C@H]3CCCC[C@@H]32)[S@](=O)C1`, for which the growth was 102% (inactive).

Turning to `CCOc1ccc2nc3ccc(Cl)cc3nc2c1`, the growth is 100% (inactive).

Turning to `CNc1ccc(Nc2ccc(S(=O)(=O)O)cc2)c2c1C(=O)c1ccccc1C2=O`, the growth was 92.8% (inactive).

For the compound `COc1cc2c(cc1OC)C(Cc1cc(OC)c(OC)cc1[N+](=O)[O-])=NCC2`, the growth is 77.9% (inactive).

On to `COc1ccc(/C=C2\SC(=O)N(Cc3cc(=O)oc4ccc(OC)cc34)C2=O)cc1`, for which the growth was 90.7% (inactive).

In the case of `Cc1cc2c(-c3nc4ccccc4n3C)c(O)c(O)cc2c(O)c1-c1c(C)cc2c(-c3nc4ccccc4n3C)c(O)c(O)cc2c1O`, the growth is 35.2% (inactive).

Regarding `COc1cc2c(/C=C3\C(=O)Nc4ccc(Br)cc43)c(Cl)n(C)c2cc1C`, the growth was 35.5% (inactive).

`CCCCCCCCCCC1OC(C)CC(C)O1` (stereo not given): the growth was 103% (inactive).

For `C#CCCCCCCC[C@@H]1OC(=O)[C@H]([C@@H](C)CC)NC(=O)[C@H]([C@@H](C)CC)NC(=O)CC(=O)[C@@H]1C`, the growth was 98.5% (inactive).

With `N=C(c1ccccc1)N(Cc1ccccc1)Cc1ccccc1`, the growth was 98.8% (inactive).

In the case of `S=C(N/N=C/c1cc(Cl)cc(Cl)c1)NC12CC3CC(CC(C3)C1)C2`, the growth was 88.6% (inactive).

On to `COc1ccc(OC)c(Cn2cc3c(c2)-c2oncc2CC3)c1`, for which the growth is 45.9% (inactive).

Consider `COc1ccc(-c2nc(N)n(C(=S)Nc3ccccc3)n2)cc1`, for which the growth was 100% (inactive).

With `COC(=O)/C(Br)=C/c1c[nH]c2ccc(Br)cc12`, the growth is 88.1% (inactive).

Turning to `O=C(NC1CCN(Cc2ccccc2)CC1)c1cc(-c2cccnc2)nc2ccc(Cl)cc12`, the growth was 63.1% (inactive).

`O=C(/C=C\c1ccc(NCc2ccc(C(=O)O)cc2)cc1)CCl`: the growth is 79.7% (inactive).

With `Cc1c(Cc2ccccc2)c(=O)oc2c(C)c(OCC(=O)n3nc(C#N)cc3N)ccc12`, the growth was 102% (inactive).

On to `CCN(CC)c1ccc2nc3ccc(N=Nc4ccc(O)cc4)cc3[n+](-c3ccccc3)c2c1`, for which the growth is 75.5% (inactive).

As for `CCOC(=O)C1C(=O)C(=O)N(C(C)C)C1C(=O)OCC` (stereo not given), the growth is 94.4% (inactive).

In the case of `CCOC(=O)c1sc(NS(=O)(=O)c2ccccc2)nc1C`, the growth was 100% (inactive).

For `COc1cc(-c2nc(/C=C3/C(=O)Nc4ccccc43)c3ccccn23)cc(OC)c1OC`, the growth is 79.3% (inactive).

With `COc1ccc2sc(-n3nc4nc5n(c(=O)c4c3N)-c3ccccc3Sc3ccccc3-5)nc2c1`, the growth is 76.7% (inactive).

For the compound `COC(=O)/C=C/c1cc(O)c2oc(-c3ccc(O)c(O)c3)c(C(=O)OC)c2c1`, the growth was 34.4% (inactive).

On to `O=C(NCCO)C(F)(F)F`, for which the growth is 102% (inactive).

With `O=C(/C=C/c1ccc(Cl)cc1)c1ccc(Cl)cc1`, the growth was 102% (inactive).

For `O=C(CCC(=O)N(CCO)CCO)N(CCO)CCO`, the growth is 106% (inactive).

In the case of `CCCC(=O)NNc1[nH]c(-c2ccc(OC)cc2)cc1C(=O)OCC`, the growth was 110% (inactive).

(Values after PubChem BioAssay (NCI).)
